Data on 21 compounds can be found in article PMC4552634, “A New Set of Chemical Starting Points with Plasmodium falciparum Transmission-Blocking Potential for Antimalarial Drug Discovery” (PLoS ONE, 2015).

The campaign covered roughly 13,000 compounds. About 3,200 (25%) showed an effect of 50% or more. The list shows a part of the results.

This experiment concerns P. falciparum stage V gametocytes. Further details: BacTiter-Glo ATP luminescence viability of purified stage V gametocytes in 384-well plates, per cent inhibition versus DMSO. The following applies: 48 h, 5 µM; inhibitor.
The term % Inhibition denotes the change of the read-out against control, counted positive when it falls. `COc1cc2nc(NCCC(C)C)n3nc(-c4ccccc4)nc3c2cc1OC` [TCMDC-124451]: the “% Inhibition” value is listed as -18.82%.

With `Cc1[nH]c(C)c(-c2csc3ccccc23)c(=O)c1Cl` [TCMDC-136017], the “% Inhibition” value is 42.39%. Take `COc1ccc2c(c1)[nH]c1c(C=Cc3ccccc3)nccc12` [TCMDC-125877]: the “% Inhibition” value is listed as -0.575%. Regarding `CNCCNCc1cccc(-c2ccc(-c3nc4ccccc4[nH]3)cc2)c1` [TCMDC-132839], the “% Inhibition” value came out at 24.41%. The figure for `COc1ccccc1C1CN(Cc2coc3ccccc3c2=O)Cc2ccccc2O1` (stereo not drawn) [TCMDC-124669] is 4.679%.

Consider `CCOc1cc(Cc2cnc(N)nc2N)cc(OC)c1OC` [TCMDC-137664], for which the “% Inhibition” value came to -4.101%.

In the case of `Cc1ccc(C)c(-n2c(SCC(=O)Nc3ccc(C(N)=O)cc3)nnc2-c2cccc(Cl)c2)c1` [TCMDC-124332], the “% Inhibition” value amounted to 36.9%. With `c1ccc(-c2ccc(CNCCCNc3nc4ccccc4[nH]3)cc2)cc1` [TCMDC-136061] the figure was 54.24%; with `CNC(=O)Cc1ccc(C(=O)Nc2cccc(-c3ccc(-c4nc5cccc(C)c5[nH]4)s3)c2)cc1` [TCMDC-137076], -37.06%. With `Cc1cnc2ccc(NS(=O)(=O)c3sc4ccc(Cl)cc4c3C)cc2c1N1CCNCC1` [TCMDC-139547] the figure was 29.85%. The figure for `COc1ccc(Nc2nccc(-c3cccc(NC(=O)c4cc5cc(F)ccc5[nH]4)c3)n2)cc1` [TCMDC-133307] is 7.51%. With `Oc1ccccc1CCNCC1CCc2ccccc2C1` (stereo not drawn) [TCMDC-138024], the “% Inhibition” value was determined as -11.67%. `O=C(NCCN1CCCC1)c1cccc(-c2ccc(-c3nc4ccccc4[nH]3)s2)c1` [TCMDC-132319]: the “% Inhibition” value is given as -6.335%. With `O=C(CCc1cccnc1)Nc1ccc(-c2cccc(-c3nc4ccc(F)cc4[nH]3)c2)cc1` [TCMDC-132146] the figure was -0.1199%. The figure for `COC(=O)c1cccc(CNCc2ccc(-c3ccc(-c4nc5cc(F)ccc5[nH]4)cc3)cc2)c1.O=C(O)C(F)(F)F` [TCMDC-132953] is 44.17%; for `CC(C)(CNCc1ccc(F)c(F)c1)c1nc(-c2ccc(Cl)c(O)c2)c(-c2ccncc2)[nH]1` [TCMDC-140672] it is -67.6%. With `COc1ccc(CNC2CCCC2)cc1-c1ccc(S(=O)(=O)NCCN2CCCC2)s1` [TCMDC-132299] the figure was 107.1%; with `CC(C)C[C@H](Nc1ccnc(NCC2CCCCC2)n1)C(=O)NCCOc1ccccc1` [TCMDC-134712], 15.38%. With `CCN(CC)CCOc1ccc(N(Cc2ccc(C(C)(C)C)cc2)C(=O)c2ccc(Cc3ccccc3)cc2)cc1OC` [TCMDC-140667], the “% Inhibition” value came out at 103.5%. With `NC1=NC(c2ccccc2)(c2ccccc2)C(=O)N1C1CCCCC1` [TCMDC-136761], the “% Inhibition” value is given as -44.85%.

`c1cc(-c2ccc(CN3CCCCC3)cc2)cc(-c2nc3ccccc3[nH]2)c1` [TCMDC-133917]: the “% Inhibition” value was determined as -5.733%.
